Article PMC11062922 (Nature Chemical Biology, 2023)
Where two headings read alike, the source gives them in different places.

How the values were obtained:
PRKD2 = details: read-out: apparent Kd, n = 1
PRKD3 = details: read-out: apparent Kd, n = 1

Lestaurtinib showed a potency estimated from few doses (PRKD2; compound concentrations:100 nM and 1000 nM (sheet 'Lestaurtinib' of Supplementary Table 1),run:Lestaurtinib_02584_R1,Plate:MR017) of 50.7 nM, a potency estimated from few doses (PRKD2; compound concentrations:100 nM and 1000 nM (sheet 'Lestaurtinib' of Supplementary Table 1),run:Lestaurtinib_02584_R3,Plate:MR017) of 33 nM and a potency estimated from few doses (PRKD2; compound concentrations:100 nM and 1000 nM (sheet 'Lestaurtinib' of Supplementary Table 1),run:Lestaurtinib_02601_R2,Plate:MR018) of 54.7 nM. It also gave a potency estimated from few doses (PRKD2; compound concentrations:100 nM and 1000 nM (sheet 'Lestaurtinib' of Supplementary Table 1),run:Lestaurtinib_02601_R3,Plate:MR018) of 50.7 nM, a potency estimated from few doses (PRKD2; compound concentrations:100 nM and 1000 nM (sheet 'Lestaurtinib' of Supplementary Table 1),run:Lestaurtinib_02606_R1,Plate:MR019) of 41.7 nM and a potency estimated from few doses (PRKD2; compound concentrations:100 nM and 1000 nM (sheet 'Lestaurtinib' of Supplementary Table 1),run:Lestaurtinib_02624_R1,Plate:MR020) of 52.8 nM. For the same substance, the potency estimated from few doses (PRKD2; compound concentrations:100 nM and 1000 nM (sheet 'Lestaurtinib' of Supplementary Table 1),run:Lestaurtinib_02624_R3,Plate:MR020) was 37.9 nM, the potency estimated from few doses (PRKD2; compound concentrations:100 nM and 1000 nM (sheet 'Lestaurtinib' of Supplementary Table 1),run:Lestaurtinib_02724_R1,Plate:MR021) was 39.4 nM and the potency estimated from few doses (PRKD2; compound concentrations:100 nM and 1000 nM (sheet 'Lestaurtinib' of Supplementary Table 1),run:Lestaurtinib_02724_R2,Plate:MR021) was 50.8 nM. It also gave a potency estimated from few doses (PRKD2; compound concentrations:100 nM and 1000 nM (sheet 'Lestaurtinib' of Supplementary Table 1),run:Lestaurtinib_02724_R3,Plate:MR021) of 44.7 nM, a potency estimated from few doses (PRKD2; compound concentrations:100 nM and 1000 nM (sheet 'Lestaurtinib' of Supplementary Table 1),run:Lestaurtinib_02741_R1,Plate:MR023) of 38.5 nM and a potency estimated from few doses (PRKD2; compound concentrations:100 nM and 1000 nM (sheet 'Lestaurtinib' of Supplementary Table 1),run:Lestaurtinib_02748_R1,Plate:MR024) of 45.6 nM. The potency estimated from few doses (PRKD2; compound concentrations:100 nM and 1000 nM (sheet 'Lestaurtinib' of Supplementary Table 1),run:Lestaurtinib_02748_R2,Plate:MR024) was 48.1 nM, the potency estimated from few doses (PRKD2; compound concentrations:100 nM and 1000 nM (sheet 'Lestaurtinib' of Supplementary Table 1),run:Lestaurtinib_02748_R3,Plate:MR024) was 45.9 nM and the potency estimated from few doses (PRKD2; compound concentrations:100 nM and 1000 nM (sheet 'Lestaurtinib' of Supplementary Table 1),run:Lestaurtinib_02752_R1,Plate:MR025) was 59.6 nM. The potency estimated from few doses (PRKD2; compound concentrations:100 nM and 1000 nM (sheet 'Lestaurtinib' of Supplementary Table 1),run:Lestaurtinib_02752_R2,Plate:MR025) was 58 nM, the potency estimated from few doses (PRKD2; compound concentrations:100 nM and 1000 nM (sheet 'Lestaurtinib' of Supplementary Table 1),run:Lestaurtinib_02752_R3,Plate:MR025) was 35.6 nM and the potency estimated from few doses (PRKD2; compound concentrations:100 nM and 1000 nM (sheet 'Lestaurtinib' of Supplementary Table 1),run:Lestaurtinib_02765_R1,Plate:MR026) was 39.1 nM. It also gave a potency estimated from few doses (PRKD2; compound concentrations:100 nM and 1000 nM (sheet 'Lestaurtinib' of Supplementary Table 1),run:Lestaurtinib_02765_R2,Plate:MR026) of 69.2 nM, a potency estimated from few doses (PRKD2; compound concentrations:100 nM and 1000 nM (sheet 'Lestaurtinib' of Supplementary Table 1),run:Lestaurtinib_02765_R3,Plate:MR026) of 67.9 nM and a potency estimated from few doses (PRKD2; compound concentrations:100 nM and 1000 nM (sheet 'Lestaurtinib' of Supplementary Table 1),run:Lestaurtinib_02766_R1,Plate:MR027) of 45.5 nM. The potency estimated from few doses (PRKD2; compound concentrations:100 nM and 1000 nM (sheet 'Lestaurtinib' of Supplementary Table 1),run:Lestaurtinib_02766_R2,Plate:MR027) was 40.9 nM, the potency estimated from few doses (PRKD2; compound concentrations:100 nM and 1000 nM (sheet 'Lestaurtinib' of Supplementary Table 1),run:Lestaurtinib_02768_R2,Plate:MR028) was 44 nM and the potency estimated from few doses (PRKD2; compound concentrations:100 nM and 1000 nM (sheet 'Lestaurtinib' of Supplementary Table 1),run:Lestaurtinib_02768_R3,Plate:MR028) was 41.6 nM. It also gave a potency estimated from few doses (PRKD2; compound concentrations:100 nM and 1000 nM (sheet 'Lestaurtinib' of Supplementary Table 1),run:Lestaurtinib_02795_R1,Plate:MR022) of 45 nM, a potency estimated from few doses (PRKD2; compound concentrations:100 nM and 1000 nM (sheet 'Lestaurtinib' of Supplementary Table 1),run:Lestaurtinib_02795_R2,Plate:MR022) of 37.3 nM and a potency estimated from few doses (PRKD2; compound concentrations:100 nM and 1000 nM (sheet 'Lestaurtinib' of Supplementary Table 1),run:Lestaurtinib_02802_R2,Plate:MR029) of 43.6 nM. The potency estimated from few doses (PRKD2; compound concentrations:100 nM and 1000 nM (sheet 'Lestaurtinib' of Supplementary Table 1),run:Lestaurtinib_02802_R3,Plate:MR029) was 32.9 nM, the potency estimated from few doses (PRKD2; compound concentrations:100 nM and 1000 nM (sheet 'Lestaurtinib' of Supplementary Table 1),run:Lestaurtinib_02896_R1,Plate:MR030) was 43 nM and the potency estimated from few doses (PRKD2; compound concentrations:100 nM and 1000 nM (sheet 'Lestaurtinib' of Supplementary Table 1),run:Lestaurtinib_02896_R2,Plate:MR030) was 50.1 nM. For the same substance, the potency estimated from few doses (PRKD2; compound concentrations:100 nM and 1000 nM (sheet 'Lestaurtinib' of Supplementary Table 1),run:Lestaurtinib_02896_R3,Plate:MR030) was 40.6 nM, the potency estimated from few doses (PRKD2; compound concentrations:100 nM and 1000 nM (sheet 'Lestaurtinib' of Supplementary Table 1),run:Lestaurtinib_03172_R1,Plate:MR031) was 29.7 nM and the potency estimated from few doses (PRKD2; compound concentrations:100 nM and 1000 nM (sheet 'Lestaurtinib' of Supplementary Table 1),run:Lestaurtinib_03172_R2,Plate:MR031) was 36 nM. It also gave a potency estimated from few doses (PRKD2; compound concentrations:100 nM and 1000 nM (sheet 'Lestaurtinib' of Supplementary Table 1),run:Lestaurtinib_03172_R3,Plate:MR031) of 44.1 nM, a potency estimated from few doses (PRKD2; compound concentrations:100 nM and 1000 nM (sheet 'Lestaurtinib' of Supplementary Table 1),run:Lestaurtinib_03252_R1,Plate:MR032) of 27.4 nM and a potency estimated from few doses (PRKD2; compound concentrations:100 nM and 1000 nM (sheet 'Lestaurtinib' of Supplementary Table 1),run:Lestaurtinib_03252_R2,Plate:MR032) of 32.1 nM. For the same substance, the potency estimated from few doses (PRKD2; compound concentrations:100 nM and 1000 nM (sheet 'Lestaurtinib' of Supplementary Table 1),run:Lestaurtinib_03260_R1,Plate:MR033) was 52.3 nM, the potency estimated from few doses (PRKD3; compound concentrations:100 nM and 1000 nM (sheet 'Lestaurtinib' of Supplementary Table 1),run:Lestaurtinib_02339_R1,Plate:MR001) was 98.8 nM and the potency estimated from few doses (PRKD3; compound concentrations:100 nM and 1000 nM (sheet 'Lestaurtinib' of Supplementary Table 1),run:Lestaurtinib_02339_R2,Plate:MR001) was 98.8 nM. It also gave a potency estimated from few doses (PRKD3; compound concentrations:100 nM and 1000 nM (sheet 'Lestaurtinib' of Supplementary Table 1),run:Lestaurtinib_02364_R1,Plate:MR002) of 97.6 nM, a potency estimated from few doses (PRKD3; compound concentrations:100 nM and 1000 nM (sheet 'Lestaurtinib' of Supplementary Table 1),run:Lestaurtinib_02364_R3,Plate:MR002) of 93.5 nM and a potency estimated from few doses (PRKD3; compound concentrations:100 nM and 1000 nM (sheet 'Lestaurtinib' of Supplementary Table 1),run:Lestaurtinib_02367_R1,Plate:MR003) of 45.3 nM. It also gave a potency estimated from few doses (PRKD3; compound concentrations:100 nM and 1000 nM (sheet 'Lestaurtinib' of Supplementary Table 1),run:Lestaurtinib_02367_R2,Plate:MR003) of 62.3 nM, a potency estimated from few doses (PRKD3; compound concentrations:100 nM and 1000 nM (sheet 'Lestaurtinib' of Supplementary Table 1),run:Lestaurtinib_02367_R3,Plate:MR003) of 63.6 nM and a potency estimated from few doses (PRKD3; compound concentrations:100 nM and 1000 nM (sheet 'Lestaurtinib' of Supplementary Table 1),run:Lestaurtinib_02381_R2,Plate:MR004) of 59.1 nM. For the same substance, the potency estimated from few doses (PRKD3; compound concentrations:100 nM and 1000 nM (sheet 'Lestaurtinib' of Supplementary Table 1),run:Lestaurtinib_02407_R1,Plate:MR005) was 98 nM and the potency estimated from few doses (PRKD3; compound concentrations:100 nM and 1000 nM (sheet 'Lestaurtinib' of Supplementary Table 1),run:Lestaurtinib_02407_R2,Plate:MR005) was 51.7 nM.
